Source: PubChem BioAssay (EPA / NIEHS)
Records with an inconclusive call do not appear. Calls of active or inactive are those of the source. Rule for the calls, unless noted: active = hit-call score of the fitted dose curve at least 0.9, where 1 is the maximum; inactive = score below 0.9.

Columns and labels:
[1] = biological target: Paired box protein Pax-6 (Homo sapiens) (UniProt P26367); assay: ATG_Pax6_CIS: Attagene CIS-FACTORIAL HepG2 Assay for human Paired Box 6 (PAX6) (AID 2282956); conditions: HepG2 CIS-FACTORIAL PAX6 reporter transcription, RNA readout; actives raise or lower the signal
Chain of Paired box protein Pax-6 (Homo sapiens) (P26367 whole entry, looked up): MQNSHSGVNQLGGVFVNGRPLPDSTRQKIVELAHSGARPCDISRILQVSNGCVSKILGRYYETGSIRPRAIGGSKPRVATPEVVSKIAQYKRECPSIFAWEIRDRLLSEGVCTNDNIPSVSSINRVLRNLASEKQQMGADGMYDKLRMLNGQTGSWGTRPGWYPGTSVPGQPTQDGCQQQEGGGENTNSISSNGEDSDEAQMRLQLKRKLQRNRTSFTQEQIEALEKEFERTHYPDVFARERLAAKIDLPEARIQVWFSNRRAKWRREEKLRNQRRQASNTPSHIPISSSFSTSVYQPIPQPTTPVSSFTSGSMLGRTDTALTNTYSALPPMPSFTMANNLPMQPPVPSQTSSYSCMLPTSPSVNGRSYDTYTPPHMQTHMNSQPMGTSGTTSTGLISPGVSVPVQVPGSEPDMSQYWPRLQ
How it was run: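 HepG2 cells transiently transfected with cis-promoter-driven multiplexed reporter units sensing endogenous transcription factor activity; 24 h chemical exposure. Reporter mRNA quantified by RT-PCR, 6-FAM labelling, HpaI digestion and capillary electrophoresis; bidirectional fit versus DMSO baseline.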

[2] = ATG_PXRE_CIS: Attagene CIS-FACTORIAL HepG2 Assay for human Pregnane X Receptor Element (PXRE) (AID 2282957); conditions: HepG2 Attagene CIS-FACTORIAL PXRE reporter, mRNA; actives raise or lower the signal
How it was run: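 HepG2 cells transiently transfected with cis-element-driven multiplexed reporter units; after 24 h chemical exposure, reporter mRNA measured by RT-PCR, 6-FAM labelling, HpaI digestion and capillary electrophoresis. Bidirectional fitting relative to DMSO.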

[3] = ATG_PPRE_CIS: Attagene CIS-FACTORIAL HepG2 Assay for human Peroxisome Proliferator-activated Response Element (PPRE) (AID 2282958); conditions: HepG2 PPRE cis-element reporter, Attagene transcription factor profiling; actives raise or lower the signal
How it was run: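 In this cell-based multiplex, a PPRE cis element drives a reporter sequence in transiently transfected HepG2 cells. Following 24 h treatment, labeled cDNA amplicons are sized and quantified by capillary electrophoresis, with DMSO defining baseline.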

[4] = ATG_RORE_CIS: Attagene CIS-FACTORIAL HepG2 Assay for human RAR-related Orphan Receptor Element (RORE) (AID 2282959); conditions: HepG2 Attagene cis-factorial RORE reporter, mRNA; actives raise or lower the signal
How it was run: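 Endogenous factor activity at a cis response element is read as reporter transcript levels in HepG2 cells, 24 h post-dose. Transcripts are quantified by RT-PCR with capillary electrophoresis, and data fitted in both directions against DMSO.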

[5] = ATG_Sox_CIS: Attagene CIS-FACTORIAL HepG2 Assay for human SRY-box transcription factor (SOX) (AID 2282960); conditions: HepG2 Attagene cis-factorial SOX reporter, mRNA; actives raise or lower the signal
How it was run: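 Measures mRNA induction of a SOX1-associated reporter in HepG2 after 24 h dosing. Fluorescently labelled RT-PCR fragments are separated by capillary electrophoresis, and gain or loss relative to DMSO control is fitted.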

[6] = biological target: Transcription factor Sp1 (Homo sapiens) (UniProt P08047); assay: ATG_Sp1_CIS: Attagene CIS-FACTORIAL HepG2 Assay for human Specificity Protein 1 (Sp1) (AID 2282961); conditions: HepG2 Sp1 cis-reporter transcription, actives raise or lower the signal
Chain of Transcription factor Sp1 (Homo sapiens) (P08047 whole entry, looked up): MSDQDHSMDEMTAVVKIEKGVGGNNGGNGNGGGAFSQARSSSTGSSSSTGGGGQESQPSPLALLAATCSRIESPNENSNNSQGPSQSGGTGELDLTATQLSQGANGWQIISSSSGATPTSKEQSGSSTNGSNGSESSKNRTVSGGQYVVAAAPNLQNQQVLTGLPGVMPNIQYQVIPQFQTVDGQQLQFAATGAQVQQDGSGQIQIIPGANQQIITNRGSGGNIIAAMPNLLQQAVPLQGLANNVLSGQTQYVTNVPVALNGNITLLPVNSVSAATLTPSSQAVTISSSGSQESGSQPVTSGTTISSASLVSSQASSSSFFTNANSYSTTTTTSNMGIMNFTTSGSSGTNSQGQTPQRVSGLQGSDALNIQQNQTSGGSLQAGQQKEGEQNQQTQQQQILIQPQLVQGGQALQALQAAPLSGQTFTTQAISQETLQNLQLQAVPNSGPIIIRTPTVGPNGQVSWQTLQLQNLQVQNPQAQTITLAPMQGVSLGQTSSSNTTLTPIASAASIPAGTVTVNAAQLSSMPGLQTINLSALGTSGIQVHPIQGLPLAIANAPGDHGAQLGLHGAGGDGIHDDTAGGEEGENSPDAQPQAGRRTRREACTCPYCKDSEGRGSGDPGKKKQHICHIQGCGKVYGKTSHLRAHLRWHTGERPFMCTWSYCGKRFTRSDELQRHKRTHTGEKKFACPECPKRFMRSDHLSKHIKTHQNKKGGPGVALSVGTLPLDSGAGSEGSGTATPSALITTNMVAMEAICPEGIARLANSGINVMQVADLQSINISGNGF
How it was run: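 Cells: HepG2, transiently transfected with cis-regulated multiplexed reporters. Exposure: 24 h. Detection: reporter transcripts amplified, fluorescently labeled, restriction-digested and sized by capillary electrophoresis. Analysis: bidirectional fit relative to DMSO.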

[7] = ATG_SREBP_CIS: Attagene CIS-FACTORIAL HepG2 Assay for human Sterol Regulatory Element Binding (SREBP) (AID 2282962); conditions: HepG2 Attagene cis-factorial SREBP reporter, mRNA; actives raise or lower the signal
How it was run: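 HepG2 cells transiently transfected with multiplexed cis-promoter reporter units sensing endogenous transcription factors; reporter mRNA measured 24 h after dosing by RT-PCR, 6-FAM labeling, HpaI digestion and capillary electrophoresis. Bidirectional fit versus DMSO.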

[8] = biological target: Signal transducer and activator of transcription 3 (Homo sapiens) (UniProt P40763); assay: ATG_STAT3_CIS: Attagene CIS-FACTORIAL HepG2 Assay for human Signal Transducer and Activator of Transcription 3 (STAT3) (AID 2282963); conditions: HepG2, Attagene cis-factorial STAT3 reporter transcription; actives raise or lower the signal
Chain of Signal transducer and activator of transcription 3 (Homo sapiens) (P40763 whole entry, looked up): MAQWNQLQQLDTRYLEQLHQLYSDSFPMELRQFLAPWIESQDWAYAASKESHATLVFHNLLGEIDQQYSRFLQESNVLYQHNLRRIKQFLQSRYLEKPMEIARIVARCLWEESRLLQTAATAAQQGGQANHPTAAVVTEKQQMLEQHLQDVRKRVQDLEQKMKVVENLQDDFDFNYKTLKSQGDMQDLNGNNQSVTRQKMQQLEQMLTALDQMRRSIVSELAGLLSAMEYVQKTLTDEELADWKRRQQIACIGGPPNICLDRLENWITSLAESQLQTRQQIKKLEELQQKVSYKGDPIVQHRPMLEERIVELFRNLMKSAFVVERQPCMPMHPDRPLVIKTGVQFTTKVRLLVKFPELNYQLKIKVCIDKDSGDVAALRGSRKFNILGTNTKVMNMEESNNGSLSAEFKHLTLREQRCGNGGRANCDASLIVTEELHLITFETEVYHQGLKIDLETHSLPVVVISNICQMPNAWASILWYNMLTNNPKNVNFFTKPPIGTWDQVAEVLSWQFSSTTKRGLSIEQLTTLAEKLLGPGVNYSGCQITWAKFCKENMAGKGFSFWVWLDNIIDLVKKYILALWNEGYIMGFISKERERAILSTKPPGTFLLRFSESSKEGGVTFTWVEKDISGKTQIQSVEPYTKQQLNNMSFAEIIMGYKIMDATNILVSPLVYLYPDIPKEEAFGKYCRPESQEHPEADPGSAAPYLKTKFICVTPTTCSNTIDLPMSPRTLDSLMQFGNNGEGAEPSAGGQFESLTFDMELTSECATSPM
How it was run: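 HepG2 cells transiently transfected with cis-element-driven multiple reporter transcription units; after 24 h chemical exposure, reporter mRNA measured by RT-PCR, 6-FAM primer-extension labelling, HpaI digestion and capillary electrophoresis. Bidirectional fitting versus DMSO baseline.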

[9] = ATG_TA_CIS: Attagene CIS-FACTORIAL HepG2 Assay for human TA Basal Promoter (AID 2282964); conditions: HepG2 Attagene CIS-factorial TA basal promoter reporter; actives raise or lower the signal
How it was run: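 Multiplexed mRNA reporter assay, HepG2, 24 h. Reporter cDNA amplified, 6-FAM primer-extended, HpaI-cut, CE-sized; DMSO = negative control and baseline.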

[10] = ATG_TCF_b_cat_CIS: Attagene CIS-FACTORIAL HepG2 Assay for human T-Cell-Factor with beta-catenin (TCF/b-cat) (AID 2282965); conditions: HepG2 TCF/beta-catenin cis-reporter transcription, actives raise or lower the signal
How it was run: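 HepG2 cells transiently transfected with multiple cis-promoter-regulated reporter transcription units, so endogenous transcription factor activity is measured. Reporter mRNA read 24 hours after dosing by RT-PCR, fluorescent labelling and capillary electrophoresis; bidirectional fitting against DMSO.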

[11] = ATG_TAL_CIS: Attagene CIS-FACTORIAL HepG2 Assay for human TAL Basal Promoter (AID 2282966); conditions: HepG2 Attagene cis-factorial TAL promoter reporter; actives raise or lower the signal;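 note: background control endpoint measuring basal TAL promoter reporter mRNA not a specific factor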
How it was run: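 HepG2 cells transiently transfected with multiplexed cis-promoter reporter units, dosed 24 h. Reporter mRNA quantified by RT-PCR, 6-FAM labelling, HpaI digestion and capillary electrophoresis; TAL basal promoter serves as background control, fitted bidirectionally versus DMSO.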

[12] = ATG_TGFb_CIS: Attagene CIS-FACTORIAL HepG2 Assay for human Transforming Growth Factor (TGF) (AID 2282967); conditions: HepG2 Attagene CIS TGFb reporter, mRNA transcription; actives raise or lower the signal
How it was run: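 Transcript-level reporter readout: HepG2 transfectants, 24 h exposure, RNA to cDNA, reporter-specific PCR, fluorescent primer extension, capillary sizing against ROX standards. Gain- or loss-of-signal relative to DMSO.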

[13] = ATG_VDRE_CIS: Attagene CIS-FACTORIAL HepG2 Assay for human Vitamin D Receptor Element (VDRE) (AID 2282968); conditions: HepG2 VDRE cis-reporter transcription, actives raise or lower the signal
How it was run: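 HepG2 cells transiently transfected with cis-element reporter units, dosed 24 h; reporter mRNA measured by RT-PCR, 6-FAM labeling, HpaI digestion and capillary electrophoresis. Activity fitted bidirectionally against DMSO baseline.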

[14] = biological target: X-box-binding protein 1 (Homo sapiens) (UniProt P17861); assay: ATG_Xbp1_CIS: Attagene CIS-FACTORIAL HepG2 Assay for human X-box Binding Protein 1 (XBP1) (AID 2282972); conditions: HepG2 XBP1 cis-element reporter, Attagene multiplex; actives raise or lower the signal
Chain of X-box-binding protein 1 (Homo sapiens) (P17861 whole entry, looked up): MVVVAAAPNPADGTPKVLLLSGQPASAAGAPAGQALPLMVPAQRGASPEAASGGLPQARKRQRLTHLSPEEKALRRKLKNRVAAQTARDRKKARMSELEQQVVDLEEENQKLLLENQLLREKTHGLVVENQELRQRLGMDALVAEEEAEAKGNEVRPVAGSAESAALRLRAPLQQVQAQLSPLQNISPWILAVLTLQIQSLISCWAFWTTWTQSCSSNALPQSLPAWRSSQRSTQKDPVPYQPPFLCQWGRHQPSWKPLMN
How it was run: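 HepG2 cells transiently transfected with multiple cis-element reporter units report endogenous TF activity; 24 h exposure, then reporter mRNA measured by RT-PCR, 6-FAM labelling, HpaI digestion and capillary electrophoresis. Bidirectional fitting versus DMSO.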

[15] = ATG_M_19_TRANS: Attagene TRANS-FACTORIAL HepG2 Assay for M19 Transcription Factor (Internal Marker) (AID 2282974; active = hit-call score of the fitted dose curve at least 0.9, where 1 is the maximum); conditions: HepG2 Attagene TRANS-FACTORIAL M19 internal marker reporter
How it was run: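 Reporter mRNA induction was measured in transfected HepG2 cells 24 h after dosing. Endpoint fitted upward relative to DMSO and serves as a background control within the multiplexed TRANS panel.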

[16] = ATG_GAL4_TRANS: Attagene TRANS-FACTORIAL HepG2 Assay for GAL4 (Internal Marker) (AID 2282976; active = hit-call score of the fitted dose curve at least 0.9, where 1 is the maximum); conditions: HepG2 Attagene TRANS GAL4 internal marker reporter
How it was run: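 Background-control readout: GAL4-UAS reporter transcript in transiently transfected HepG2 cells after 24 h compound exposure. Measured by RT-PCR, 6-FAM primer extension, HpaI digest and capillary electrophoresis; gain-of-signal fit versus DMSO.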

[17] = biological target: Estrogen receptor (Homo sapiens) (UniProt P03372); assay: ATG_ERa_TRANS: Attagene TRANS-FACTORIAL HepG2 Assay for human Estrogen Receptor alpha (ERa) (AID 2282970; active = hit-call score of the fitted dose curve at least 0.9, where 1 is the maximum); conditions: HepG2 Attagene TRANS ERa GAL4 reporter, mRNA
Chain of Estrogen receptor (Homo sapiens) (P03372 whole entry, looked up, the tested form may be a part): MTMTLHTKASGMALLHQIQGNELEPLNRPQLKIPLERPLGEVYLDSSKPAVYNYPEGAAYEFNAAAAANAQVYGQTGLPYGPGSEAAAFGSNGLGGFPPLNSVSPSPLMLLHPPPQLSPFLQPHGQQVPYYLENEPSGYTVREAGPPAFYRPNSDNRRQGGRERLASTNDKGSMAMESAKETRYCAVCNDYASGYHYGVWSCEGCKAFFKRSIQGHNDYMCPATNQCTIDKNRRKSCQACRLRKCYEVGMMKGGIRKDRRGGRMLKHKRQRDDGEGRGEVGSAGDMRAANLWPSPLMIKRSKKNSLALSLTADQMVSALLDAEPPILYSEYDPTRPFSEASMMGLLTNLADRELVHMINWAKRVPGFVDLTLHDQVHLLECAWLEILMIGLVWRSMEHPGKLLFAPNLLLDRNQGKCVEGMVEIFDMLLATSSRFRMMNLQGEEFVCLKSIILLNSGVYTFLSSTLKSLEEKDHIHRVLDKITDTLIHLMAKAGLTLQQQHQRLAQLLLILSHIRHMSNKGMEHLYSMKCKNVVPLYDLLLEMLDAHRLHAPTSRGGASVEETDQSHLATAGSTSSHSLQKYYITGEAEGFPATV
How it was run: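 HepG2 cells transiently transfected with multiplexed GAL4-UAS reporter units read out chimeric NR-Gal4 activity. After 24 h compound exposure, reporter mRNA was quantified by RT-PCR, 6-FAM labeling, HpaI digestion and capillary electrophoresis, relative to DMSO.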

[18] = biological target: Steroid hormone receptor ERR1 (Homo sapiens) (UniProt P11474); assay: ATG_ERRa_TRANS: Attagene TRANS-FACTORIAL HepG2 Assay for human Estrogen-Related Receptor alpha (ERRa) (AID 2282971; active = hit-call score of the fitted dose curve at least 0.9, where 1 is the maximum); conditions: HepG2 Attagene TRANS reporter, ERRa transactivation
Chain of Steroid hormone receptor ERR1 (Homo sapiens) (P11474 whole entry, looked up, the tested form may be a part): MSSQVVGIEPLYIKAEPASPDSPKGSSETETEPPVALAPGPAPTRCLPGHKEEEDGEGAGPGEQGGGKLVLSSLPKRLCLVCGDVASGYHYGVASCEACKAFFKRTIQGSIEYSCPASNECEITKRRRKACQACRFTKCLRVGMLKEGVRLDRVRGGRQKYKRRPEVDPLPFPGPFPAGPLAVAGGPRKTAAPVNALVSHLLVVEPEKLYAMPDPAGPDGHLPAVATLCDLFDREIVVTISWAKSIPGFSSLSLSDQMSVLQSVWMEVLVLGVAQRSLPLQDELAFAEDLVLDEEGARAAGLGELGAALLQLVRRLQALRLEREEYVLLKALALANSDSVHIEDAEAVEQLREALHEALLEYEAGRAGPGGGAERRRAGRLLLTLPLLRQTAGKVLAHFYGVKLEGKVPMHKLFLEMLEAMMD
How it was run: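 HepG2 cells transiently transfected with GAL4-UAS reporter units and chimeric NR-Gal4 constructs; after 24 hour compound incubation, reporter mRNA quantified by RT-PCR, fluorescent labelling and capillary electrophoresis, gain of signal versus DMSO.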

Measured: AC50

O=C1OC2(c3ccc(O)cc3Oc3cc(O)ccc32)c2ccccc21
active: [2] 0.741 µM
inactive: [1] | [3] | [4] | [5] | [6] | [7] | [8] | [9] | [10] | [11] | [12] | [13] | [14] | [15]

CCCCCC1CCC(=O)O1 (stereo not drawn)
inactive: [1] | [2] | [3] | [4] | [5] | [6] | [7] | [8] | [9] | [10] | [11] | [12] | [13] | [15] | [16]

C=C(C)CCCC(C)CCO (stereo not drawn)
inactive: [1] | [3] | [4] | [5] | [6] | [7] | [8] | [9] | [10] | [11] | [12] | [17] | [14] | [15] | [16]
active: [2] 6.72 µM

CC(=O)OC(C)(C)C
inactive: [1] | [2] | [3] | [4] | [5] | [6] | [7] | [8] | [9] | [11] | [12] | [14] | [15] | [16]

CCCCCC1C(=O)CCC1CC(=O)OC (stereo not drawn)
inactive: [1] | [2] | [3] | [5] | [7] | [8] | [9] | [11] | [12] | [13] | [17] | [14]

CC(C)(O)C(=O)c1ccc(OCCO)cc1
inactive: [1] | [2] | [3] | [4] | [5] | [6] | [7] | [8] | [9] | [10] | [11] | [14] | [16]

CCn1cc(C(=O)O)c(=O)c2ccc(C)nc21
inactive: [1] | [2] | [3] | [4] | [5] | [6] | [7] | [8] | [9] | [10] | [11] | [12] | [13] | [18] | [14] | [16]

O=C1CCC(=O)N1
inactive: [1] | [2] | [3] | [4] | [5] | [6] | [7] | [8] | [9] | [11] | [13] | [17] | [18] | [14] | [15]

CCCCCCCOC(C)=O
inactive: [1] | [3] | [4] | [5] | [7] | [8] | [9] | [10] | [11] | [12] | [13] | [14]
active: [2] 31 µM

NC(N)=NC(N)=NCCc1ccccc1
inactive: [1] | [2] | [3] | [4] | [5] | [6] | [7] | [8] | [9] | [10] | [11] | [12] | [14] | [15]
